Bioassay records from PubChem BioAssay.
This is a sample that favours compounds with a hit; in the whole collection about 3.4% have one here.
TEAD-YAP inh: TEAD-YAP interaction inhibition, primary screen, TEAD-YAP interaction inhibitor project, luminescence, HEK-TIYL cells. TEAD-Gal4/YAP UAS-luciferase luminescence. inhibition, % at 9.12 µM. hit rate 1.4% among 640,000; in the data active = inhibition above about 32%;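 note: 0% = median of test compound wells and 100% = reference inhibitor wells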
MITF inh: MITF inhibitors, primary screen, biochemical, AlphaScreen, human; AlphaScreen MITF homodimerization, bead proximity signal; hit rate 0.91% among 650,000; inhibition, % at 2.6 µM; in the data active = inhibition above about 50%;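 note: 0% = vehicle wells with protein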
Target sequence (O75030 whole entry, looked up): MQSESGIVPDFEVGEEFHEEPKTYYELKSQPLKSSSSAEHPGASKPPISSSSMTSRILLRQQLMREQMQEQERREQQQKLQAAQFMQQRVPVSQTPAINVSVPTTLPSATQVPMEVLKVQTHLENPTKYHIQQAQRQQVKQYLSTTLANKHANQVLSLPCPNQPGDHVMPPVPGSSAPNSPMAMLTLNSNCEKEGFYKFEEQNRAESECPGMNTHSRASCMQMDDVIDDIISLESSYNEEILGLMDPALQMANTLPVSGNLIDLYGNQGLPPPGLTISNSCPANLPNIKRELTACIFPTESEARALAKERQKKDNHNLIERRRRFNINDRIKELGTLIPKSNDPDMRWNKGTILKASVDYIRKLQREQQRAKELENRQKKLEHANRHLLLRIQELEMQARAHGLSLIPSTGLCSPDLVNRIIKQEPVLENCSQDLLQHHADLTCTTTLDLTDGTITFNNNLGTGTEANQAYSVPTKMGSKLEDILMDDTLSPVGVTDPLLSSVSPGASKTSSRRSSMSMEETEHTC
FBW7 activator: FBW7 E3 ligase activators, primary screen, biochemical, AlphaScreen, human | F-box/WD repeat-containing protein 7 (Homo sapiens), Q969H0 | AlphaScreen FBW7–phospho-cyclin E peptide binding, activator screen | normalized activity (activation), % at 26.1 µM | hit rate 0.13% among 650,000 | AID 1259310, 2017; in the data active = normalized activity above about 1.9%;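 note: purified mutant Fbw7 with reduced substrate affinity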
GPR151 ag: activators of human GPR151, primary screen, cell-based, PathHunter beta-arrestin, luminescence; G-protein coupled receptor 151 (Homo sapiens), Q8TDV0; PathHunter beta-arrestin GPR151 cells; activation, % at 11.2 µM; hit rate 1% among 650,000; AID 1508602, 2020; in the data active = activation above about 4.9%;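 note: 0% = median of compound wells and 100% = cells with positive control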
The depositor's hits bear a star.

SMILES | TEAD-YAP inh | MITF inh | FBW7 activator | GPR151 ag
COc1cccc(/C=N/NC(=O)c2ccncc2)c1O | 6 | 61* | -1 | 1
CC(C)(C)n1ncc2c(=O)n(CC(=O)Nc3cccc(F)c3)cnc21 | 13 | 10 | 0 | 2
COc1ccccc1/C=N/NC(=O)C(=O)NC(C)(C)C | 3 | 1 | 0 | 3
Oc1ccc(CCNc2nc(-c3ccc(N4CCOCC4)nc3)nc3nc[nH]c23)cc1 | -2 | 15 | 0 | 1
CN1CCN(c2ccc(-c3ccc(C(=O)NC4CC4)s3)cc2)CC1 | 52* | 1 | 0 | -2
FC(F)(F)c1cccc(CNc2nc(-c3ccc(N4CCOCC4)nc3)nc3nc[nH]c23)c1 | 3 | 10 | 18* | 1
CC(=O)c1ccc(OCC(=O)NC(C)c2cnn(-c3ccccc3C)c2C)cc1 (stereo not drawn) | 34* | 15 | 1 | 2
N[C@@H](Cc1ccccc1)c1nc2ccc(-c3cn[nH]c3)cc2c(=O)[nH]1 | 75* | 14 | -1 | 4
CCc1nnc(NC(=O)Cn2ncc3c(=O)oc4ccc(C)cc4c32)s1 | 7 | -5 | 0 | 0
C=CCn1c(NCCc2ccccc2)nc2c1c(=O)n(C)c(=O)n2C | 37* | -18 | 0 | 1
CC(C)N1CCN(Cc2cccc(OCCO)c2)CC1CCO (stereo not drawn) | 0 | -10 | 0 | -1
Nc1ccc(-c2nc3ncc(Cl)cc3[nH]2)cc1 | 35* | 8 | 0 | -2
CC(=O)c1c(C)oc2c1c1c(c3ccccc32)OCN(C2CCS(=O)(=O)C2)C1 (stereo not drawn) | 1 | -3 | 0 | -1
O=C(Nc1ccc(Br)cn1)c1cc(Br)ccc1Cl | 43* | 18 | 1 | -1
COc1ccccc1/C=C/c1nc2ccccc2c(=O)o1 | -54 | 7 | 0 | -7
CCCCNc1nc(SCC(=O)Nc2ccc(OCC)cc2)nc2ccccc12 | 17 | 2 | 0 | 1
COc1ccc(C(=O)Nn2c(SCC(=O)NCc3ccco3)nc3ccccc3c2=O)cc1 | 75* | -10 | 0 | 0
COc1ccc(O)c(CN[C@H]2C[C@@H](C(=O)NC(C)C)N(Cc3ccc4ccccc4c3)C2)c1 | -1 | -4 | 0 | 0
Cc1ccccc1C=Nc1ccccc1C(N)=O | 49* | -14 | 0 | 0
Cc1ccc(C)n1-c1ccc(C(=O)O)cc1 | 5 | -11 | -1 | 0
COc1ccccc1NC(=S)Nc1ccc(N2CCOCC2)cc1 | 33* | 18 | 0 | -2
COc1ccc(-c2c[n+]3c(n2-c2c(C)n(C)n(-c4ccccc4)c2=O)CCCCC3)cc1 | 4 | -1 | 0 | 0
COc1ccc2c(c1)CCCN2C(=O)c1cc(OC)c(OC)c(OC)c1 | 45* | 14 | 0 | 2
O=C(Nc1ccc(Br)cc1)c1ccc(F)c(S(=O)(=O)NCc2ccco2)c1 | 43* | -4 | 0 | 0
Cc1ccc(C(=O)N2CCN(c3ccc([N+](=O)[O-])cc3)CC2C)cc1 (stereo not drawn) | 39* | 5 | 0 | 1
SMILES | TEAD-YAP inh | MITF inh | FBW7 activator | GPR151 ag
COc1ccc(C(=O)NC(=S)NC2CCS(=O)(=O)C2)cc1 (stereo not drawn) | 2 | 38 | 0 | 0
CN(C)CCNC(=O)c1ccc(S(=O)(=O)c2ccc(Br)cc2)c([N+](=O)[O-])c1 | 55* | 2 | 0 | -1
Cc1ccc(-c2c[n+]3c(n2-c2ccccc2)SCC3)cc1 | 56* | -12 | 0 | 1
N#C/C(=C\c1cn(Cc2ccc(Cl)cc2Cl)c2ccccc12)c1nn(-c2ccccc2)c(N)c1C#N | 11 | -10 | 0 | -1
CCOC(=O)c1c(NC(=O)c2ccc(Cl)s2)sc2c1CCN(C(C)C)C2 | -8 | 9 | 2.2* | 0
Cc1cccn2c(=O)c(/C=C3\SC(=S)N(C)C3=O)c(N3CC(C)OC(C)C3)nc12 (stereo not drawn) | 5 | 6 | 1 | 0
COCCNC(=O)c1ccc2c(c1)N=C(C)c1c(C)ccc(C)c1S2 | 74* | 6 | 0 | 0
CN(CC(=O)Nc1ccccc1Br)S(=O)(=O)c1cccs1 | -3 | -2 | 5.8* | 1
COc1ccc(O)c(C2=Nc3ccccc3N=C(c3ccccc3)C2)c1 | -46 | 10 | 2.1* | 2
CCN(CC)C(=O)C1CCCN(C(=O)c2cc(COc3ccc4ncccc4c3)on2)C1 (stereo not drawn) | 8 | -8 | 0 | -1
COc1ccccc1N1CCN(C(=O)c2cc(OC)c(OC)c(OC)c2)CC1 | 64* | -8 | 0 | 1
CCc1ccccc1OCC(=O)Nc1ccc(C(N)=O)cc1 | -1 | 4 | 0 | 0
c1ccc(-n2cnc3c(NCc4nc5ccccc5[nH]4)nc(Nc4ccncc4)nc32)cc1 | 73* | 9 | 0 | -2
CC(Oc1ccc(/C=C(\C#N)C(N)=O)cc1)c1ccccc1 (stereo not drawn) | -8 | -12 | 0 | -1
Cc1ccc(-n2c(SCC(=O)Nc3nccs3)nnc2-c2ccccn2)c(C)c1 | 17 | 4 | 0 | 2
Cc1ccccc1-c1ccc(N2CCN(S(C)(=O)=O)CC2)nn1 | 45* | -10 | 0 | -9
CC(C)c1ccc(NS(=O)(=O)c2cccc3nonc23)cc1 | 2 | -10 | 0 | -1
COc1ccc(NC2=C(n3nnc4ccccc43)C(=O)c3ccccc3C2=O)cc1 | 59* | 6 | 0 | -1
Cc1nc2cc(NC(=O)c3ccc(S(=O)(=O)N(C)C4CCCCC4)cc3)ccc2s1 | 38* | 12 | 0 | 0
CCn1c(SCC(=O)N2CCOCC2)nnc1-c1cccc(C)c1 | -7 | 6 | 0 | 1
Cc1ccc(C)c(NC(=O)CN(C)S(=O)(=O)c2ccc(Br)cc2)c1 | 6 | -5 | 0 | 0
COc1ccc2nc(C)cc(Nc3ccc(N4CCN(C)CC4)cc3)c2c1 | 77* | 4 | 0 | -1
Cc1cnc(Nc2cnccn2)nc1NCc1cccc(C(F)(F)F)c1 | 46* | 8 | 0 | 2
O=C1C2C3C=CC(C3)C2C(=O)N1c1ccc(F)cc1Cl (stereo not drawn) | -7 | 15 | 0 | 1
CC(C)n1cnc2c(NCc3ccccc3)nc(-c3ccc(C(N)=O)cc3)nc21 | 9 | -6 | 0 | 1
SMILES | TEAD-YAP inh | MITF inh | FBW7 activator | GPR151 ag
Cc1ccc(-c2nc(C(=O)N(C)CCC#N)c3n2CCCCC3)cc1 | 1 | 9 | 0 | 0
COc1ccc(-c2ccc(/C=C3/SC(=O)NC3=O)o2)cc1Cl | -8 | -24 | 0 | 2
c1ccc(C(c2nnnn2C2CCCC2)N2CCCCCC2)nc1 (stereo not drawn) | 13 | 0 | -1 | 0
CCOC(=O)c1ccc(N2C(=O)c3n[nH]c(C)c3C2c2cccc([N+](=O)[O-])c2)cc1 (stereo not drawn) | -5 | 4 | 0 | 0
Cc1ccc(C)c(NC(=O)C(=O)NCCC2CCCCN2S(=O)(=O)c2cccs2)c1 (stereo not drawn) | 3 | -6 | 0 | 0
O=C(CSc1cccc[n+]1[O-])N1CCCCCC1 | 2 | 2 | 0 | 2
CCN(CC)c1ncnc2c1cnn2-c1ccc(Cl)cc1 | 70* | -6 | 0 | 0
COc1ccc(N/N=C(\Cl)C(C)=O)cc1 | 4 | 20 | 1.9* | 1
Cn1c2c(c(=O)n(C)c1=O)C(c1cccc(C(F)(F)F)c1)C1=C(CC(C)(C)CC1=O)N2 (stereo not drawn) | -17 | -19 | 0 | 0
CCN(CC)CCNC(=O)c1ccc(Nc2cc(Nc3ccccc3C(=O)NC)c(C(F)(F)F)cn2)c(OC)c1 | 64* | 9 | 0 | 0
